High-throughput results as filed in PubChem.
ELG1 genotoxic – induces genotoxicity in HEK293T cells with luciferase-tagged ELG1. HEK293T ELG1-luciferase reporter, luminescence, 16 h. Potency, µM (titrated, usually from 46 µM), for inactives: top-dose activity change, positive = activation, actives largely listed as activators. 330,000 tested, 1.3% active; further: % of control where 0% means no effect; nearly all actives have a fitted effect of over 60% in size
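Genotoxicity was scored as increased ELG1-luciferase reporter signal, measured by ONE-Glo luminescence (30 min, room temperature). Compound or vehicle exposure of the HEK293T reporter cells lasted 16 hr at 37°C.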
Rab9 promoter act – activators of Rab9 promoter; Huh7 Rab9 promoter-luciferase reporter, luminescence, 24 h; Potency, µM (highest dose often 9.22 µM), inactives show top-dose activation, negative = inhibition, actives largely listed as activators; 320,000 tested, 2.8% active; AID 485297; further: % of control where 0% means no effect; nearly all actives have a fitted effect of over 60% in size
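Luciferase signal after 10 min detection reagent at ambient indicates Rab9 promoter upregulation; stably transfected Huh7 cells were treated 24 h with compound in DMSO at 37 °C, 5% CO2.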
SMN2 splice up – enhancers of SMN2 splice variant expression; HEK293 SMN2-luciferase splicing reporter, luminescence, 30-36 h; Potency, µM (doses to about 46.1 µM), without a hit: at the highest dose activity change, positive = activation, actives largely listed as activators; 210,000 tested, 2.8% active; further: % of control where 0% means no effect; nearly all actives have a fitted effect of over 55% in size
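HEK293 cells carry an SMN2 […]–luciferase reporter in which exon 7 inclusion puts luciferase in frame. Cells were plated 10-12 h before compound addition, then incubated 30-36 h at 37C. ONE-Glo luminescence was read; sodium butyrate at 4.5 mM final served as control.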
FLuc counter – counter-screen for miR-21 project: firefly luciferase inhibitors or activators; purified FLuc, Km substrates, luminescence inhibition; Potency, µM (top dose mostly 57.5 µM), for the others: at the highest dose activity change, negative = inhibition, hits mostly inhibitors; 360,000 tested, 6.9% active;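 further: plate controls were vehicle for no effect and reference inhibitor for full effect; nearly all actives have a fitted effect of over 55% in size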
Target sequence (P08659 whole entry, looked up): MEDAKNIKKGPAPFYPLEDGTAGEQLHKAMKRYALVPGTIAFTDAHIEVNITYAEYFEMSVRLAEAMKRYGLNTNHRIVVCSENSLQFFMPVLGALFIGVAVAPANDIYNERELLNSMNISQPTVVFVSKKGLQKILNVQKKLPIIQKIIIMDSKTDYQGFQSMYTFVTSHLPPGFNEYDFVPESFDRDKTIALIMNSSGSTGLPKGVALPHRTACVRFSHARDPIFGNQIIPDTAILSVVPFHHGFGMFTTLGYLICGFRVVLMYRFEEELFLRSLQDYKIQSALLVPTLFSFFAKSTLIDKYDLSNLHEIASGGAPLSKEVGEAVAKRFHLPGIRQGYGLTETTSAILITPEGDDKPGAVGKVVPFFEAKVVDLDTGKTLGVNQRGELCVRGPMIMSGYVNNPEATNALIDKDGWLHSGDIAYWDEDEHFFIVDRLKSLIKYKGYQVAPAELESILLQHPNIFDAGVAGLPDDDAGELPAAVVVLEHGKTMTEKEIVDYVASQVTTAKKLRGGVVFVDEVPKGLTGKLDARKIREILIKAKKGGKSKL
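Biochemical qHTS of compounds, final roughly 60 µM downward over six points, against 10 nM purified firefly luciferase using Km concentrations of substrates (10 uM D-luciferin, 10 uM ATP) in Tris acetate pH 7.5 buffer; luminescence output.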
NPC1 promoter act – activates the NPC1 promoter | Huh7 NPC1 promoter luciferase reporter, 24 h | Potency, µM (titrated, usually from 9.22 µM), without a hit: top-dose activation, hits mostly activators | 320,000 tested, 2.4% active | AID 485313; further: % of control where 0% means no effect; nearly all actives have a fitted effect of over 60% in size
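Luminescence from an NPC1 promoter-driven luciferase reporter in stably transfected Huh7 cells was measured after 24 h compound treatment at 37 °C, followed by 10 min ambient incubation with luciferase detection reagent.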
Luc counter – counter-screen: inhibitors of Kinase-Glo firefly luciferase; Q27757; Kinase-Glo luciferase, ATP luminescence, 8 min; Potency, µM (doses to about 38.3 µM), for the others: at the highest dose activity change, negative = inhibition, usual class: inhibitors; 200,000 tested, 0.28% active; AID 1379; further: on the % scale 0 is the no-effect control and ±100 the full control effect; nearly all actives have a fitted effect of over 60% in size
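Inhibition of Kinase-Glo luciferase light generation was assessed at 10 uM ATP in pH 7.2 imidazole buffer, with luminescence measured after eight minutes at ambient temperature.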
The depositor's hits bear a star; ? = inconclusive; . = no result given; [ ] = dose if it differs, or a comment. Compounds with a hit are over-represented: about 7.3% of the library has one in this group of screens. The call rests on the fitted dose curve; in most records, active means well fitted curve in the direction sought with a large enough effect; inconclusive means small, poorly fitted or top-dose-only effect, or another doubt; inactive means no such curve, though single readings can be large; an effect the other way counts as inactive or inconclusive. Potency means the concentration at half of the fitted maximal effect.

SMILES	ELG1 genotoxic	Rab9 promoter act	SMN2 splice up	FLuc counter	NPC1 promoter act	Luc counter
CCCCC[C@H](O)/C=C\[C@H]1[C@H](C/C=C\CCCC(=O)O)[C@@H](O)C[C@H]1O (tested in a mixture with another compound)	.	.	9%[20.6 µM]	.	.	3%[17.1 µM]
COc1cc(Nc2nn(-c3ccc(OC(F)(F)F)cc3)nc2C(C)=O)cc(OC)c1	.	.	6%	9%	.	.
COc1cccc2c1OCC(C(=O)Nc1nccs1)=C2	?	2µM*	.	5.4µM*	2.2µM*	.
CC(=O)Nc1ccc(C2C(=O)c3ccccc3C2=O)cc1	23µM*	?	.	2.1µM*	?	.
Cc1ccccc1NC(=O)Nc1csc2c1CCCC2	.	.	5%	?	.	.
Cc1ccc(C(=O)n2ncn(C)c2=S)cc1	1%	-1%	16%	?	1%	3%
CNC(=S)Nc1cccc2[nH]ncc12	0%	-6%	-4%	0%	0%	3%
Cc1cccc(Cc2nnc(CCC(=O)N(CC3CC3)CC3CCCO3)o2)c1 (stereo not drawn)	?	?	.	21µM*	?	1%
Cc1c(C(=S)Nc2ccccc2)cnn1-c1ccccc1	1%	?	5%	15µM*	?	6%
Cc1cccc(CN2C(=O)c3ccccc3Sc3ccc(C(=O)NCc4cccs4)cc32)c1	.	.	.	-3%	.	.
CSc1nsc(SC)c1C(=O)NC(=O)Nc1cccnc1	1%	0%	.	-1%	-3%	.
Cc1cc(NC(=O)C2CC2)ncc1NC(=O)c1ccccn1	?	2.5µM*	?	?	?	-28%
COC(=O)c1c(NC(=O)CCCOc2ccc(C(C)(C)C)cc2)sc2c1C(C(=O)OC)CC2 (stereo not drawn)	.	.	-52%	?	.	.
O=C(NNC(=S)Nc1ccccc1Cl)c1ccccc1Br	3.7µM*	4µM*	.	11µM*	2.8µM*	.
CCN(CC)c1cc2c(cc1F)c(=O)c(S(=O)(=O)c1ccc(OC)cc1)cn2CC	.	.	.	-8%	.	.
COc1ccccc1OCc1nc2ccccc2[nH]1	?	2µM*	11µM*	11µM*	2.5µM*	-10%
Cc1ccc2oc(-c3cccc(NC(=O)c4cccc5c(Cl)cccc45)c3)nc2c1	.	.	-6%	-5%	.	.
O=C(O)c1ccc2c(c1)C(=O)N([C@]1(C(=O)O)C[C@H]1c1ccccc1)C2=O	.	2%	.	-1%	1%	.
O=C(NCc1ccccc1)c1ccc(Cc2nc3ccccc3[nH]2)cc1	.	.	.	.	.	-2%
COc1ccc(OC)c(CNC(=O)NCc2noc3ccc(C)cc23)c1	.	.	.	0%	.	.
Cc1ccccc1-c1nnc(CS(=O)(=O)c2ccccc2)o1	?	1.1µM*	.	4.8µM*	1.1µM*	.
O=C(Nc1cccc(-c2cn3cccnc3n2)c1)c1cccs1	1%	-3%	13%	?	0%	2%
O=C(NC1CCCCC1)c1ccc2c(c1)N(Cc1ccc(Cl)cc1)C(=O)c1ccccc1S2(=O)=O	.	.	19%	-2%	.	.
CCOc1ccc(C(=O)Nc2c(C(N)=O)oc3ccccc23)cc1	1%	17%	-2%	11µM*	14%	-1%
CCOc1ccc2oc(C(=O)NC3CC(C)(C)NC(C)(C)C3)c(C)c2c1	6%	-3%	-4%	-3%	0%	-3%
O=C(Nc1ncccc1O)c1ccc(OCC2CCCO2)cc1 (stereo not drawn)	1.2µM*	0.79µM*	.	7.6µM*	0.79µM*	.
O=C1c2ccccc2C(=O)N1c1ccc(-c2nc3ccccc3o2)cc1	10%	4.5µM*	.	?	?	.
CN1C(=O)c2[nH]nc(-c3ccc(F)cc3)c2C1c1cccc(O)c1 (stereo not drawn)	.	.	-10%	-19%	.	.
